In all, about 5,500 compounds went through this assay and about 2,000 (36%) were called active. About 18% were inconclusive and are not listed. Cut-off read from the data, not from the text of the source: active = normalized growth mostly below about 0.91 (no sharp cut-off); inconclusive = no clear call, values can overlap the other calls; inactive = mostly above about 0.92. The list shows a part of the results.
Test: chemical genetic growth profiling, strain panel (AID 1159580);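 note: tested at 20 µM; growth read once vehicle control cultures reached saturation at 30 °C; 1 = growth at the plate median or of vehicle wells; lower values mean less growth of the strain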
Conditions: S. cerevisiae deletion strains, growth OD

Measured: normalized growth

C=C1C(=O)O[C@@H]2[C@H]3O[C@]3(C)CCC=C(C)CC[C@@H]12
active: locus YGR229C, strain SMI1, hits give low values 0.822 | locus YJR075W, strain HOC1, hits give low values 0.906 | locus YMR307W, strain GAS1, hits give low values 0.766
inactive: locus YAL040C, strain CLN3, hits give low values 0.966 | locus YCL061C, strain MRC1 (second series), hits give low values 0.96 | locus YDR363W, strain ESC2, hits give low values 0.969 | locus YER002W, strain NOP16, hits give low values 0.981 | locus YNL175C, strain NOP13, hits give low values 0.956 | locus YNL197C, strain WHI3, hits give low values 0.95 | locus YNL224C, strain SQS1, hits give low values 0.967 | locus YNL322C, strain KRE1, hits give low values 0.945 | locus YOR083W, strain WHI5 (second series), hits give low values 0.972 | locus YPL055C, strain LGE1, hits give low values 0.945
